Measured values from ChEMBL document CHEMBL2218924, “A broad activity screen in support of a chemogenomic map for kinase signalling research and drug discovery” (Biochem J, 2013).

Tests used:
[1] = target: T1, Serine/threonine-protein kinase TBK1 (Homo sapiens) (UniProt Q9UHD2); details: at 10 µM
T1 sequence (whole entry): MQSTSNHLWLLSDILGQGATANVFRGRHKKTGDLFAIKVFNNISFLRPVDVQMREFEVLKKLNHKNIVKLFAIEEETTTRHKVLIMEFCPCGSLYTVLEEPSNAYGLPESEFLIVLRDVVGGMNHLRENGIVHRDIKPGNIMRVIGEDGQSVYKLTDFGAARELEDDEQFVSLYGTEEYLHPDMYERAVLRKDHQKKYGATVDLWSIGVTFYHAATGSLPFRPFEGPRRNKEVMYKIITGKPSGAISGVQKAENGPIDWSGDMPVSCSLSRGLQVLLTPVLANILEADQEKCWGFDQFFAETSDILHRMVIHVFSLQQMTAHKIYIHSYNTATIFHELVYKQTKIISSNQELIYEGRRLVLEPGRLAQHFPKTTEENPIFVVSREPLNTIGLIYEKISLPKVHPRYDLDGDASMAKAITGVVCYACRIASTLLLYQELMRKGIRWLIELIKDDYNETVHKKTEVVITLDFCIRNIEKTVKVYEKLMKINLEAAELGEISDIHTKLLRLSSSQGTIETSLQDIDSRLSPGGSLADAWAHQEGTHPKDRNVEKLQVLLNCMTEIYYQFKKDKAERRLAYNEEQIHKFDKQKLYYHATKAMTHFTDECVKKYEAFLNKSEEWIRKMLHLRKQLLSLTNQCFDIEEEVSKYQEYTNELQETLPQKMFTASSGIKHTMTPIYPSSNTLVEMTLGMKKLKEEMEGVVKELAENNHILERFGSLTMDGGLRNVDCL

[2] = target: T2, TGF-beta receptor type-1 (Homo sapiens) (UniProt P36897); details: at 1 µM
T2 sequence (whole entry): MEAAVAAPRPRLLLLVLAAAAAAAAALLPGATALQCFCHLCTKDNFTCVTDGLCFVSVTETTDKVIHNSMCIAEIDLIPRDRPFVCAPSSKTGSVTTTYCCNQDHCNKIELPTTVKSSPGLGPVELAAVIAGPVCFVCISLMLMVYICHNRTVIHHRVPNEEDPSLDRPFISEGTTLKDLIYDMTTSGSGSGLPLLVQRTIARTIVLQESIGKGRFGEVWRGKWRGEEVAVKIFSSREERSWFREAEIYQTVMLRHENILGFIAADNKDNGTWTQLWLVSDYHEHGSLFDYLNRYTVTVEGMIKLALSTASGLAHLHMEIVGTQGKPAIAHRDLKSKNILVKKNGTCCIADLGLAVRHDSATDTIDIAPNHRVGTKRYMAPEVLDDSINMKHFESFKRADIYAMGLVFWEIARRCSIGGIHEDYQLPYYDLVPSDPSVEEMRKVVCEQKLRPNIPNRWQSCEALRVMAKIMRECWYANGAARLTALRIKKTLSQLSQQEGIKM

[3] = target: T2, TGF-beta receptor type-1 (Homo sapiens); details: at 10 µM
[4] = target: Insulin-like growth factor 1 receptor (Homo sapiens) (UniProt P08069); details: at 1 µM
Chain of Insulin-like growth factor 1 receptor (Homo sapiens) (P08069 31-736 limits assumed): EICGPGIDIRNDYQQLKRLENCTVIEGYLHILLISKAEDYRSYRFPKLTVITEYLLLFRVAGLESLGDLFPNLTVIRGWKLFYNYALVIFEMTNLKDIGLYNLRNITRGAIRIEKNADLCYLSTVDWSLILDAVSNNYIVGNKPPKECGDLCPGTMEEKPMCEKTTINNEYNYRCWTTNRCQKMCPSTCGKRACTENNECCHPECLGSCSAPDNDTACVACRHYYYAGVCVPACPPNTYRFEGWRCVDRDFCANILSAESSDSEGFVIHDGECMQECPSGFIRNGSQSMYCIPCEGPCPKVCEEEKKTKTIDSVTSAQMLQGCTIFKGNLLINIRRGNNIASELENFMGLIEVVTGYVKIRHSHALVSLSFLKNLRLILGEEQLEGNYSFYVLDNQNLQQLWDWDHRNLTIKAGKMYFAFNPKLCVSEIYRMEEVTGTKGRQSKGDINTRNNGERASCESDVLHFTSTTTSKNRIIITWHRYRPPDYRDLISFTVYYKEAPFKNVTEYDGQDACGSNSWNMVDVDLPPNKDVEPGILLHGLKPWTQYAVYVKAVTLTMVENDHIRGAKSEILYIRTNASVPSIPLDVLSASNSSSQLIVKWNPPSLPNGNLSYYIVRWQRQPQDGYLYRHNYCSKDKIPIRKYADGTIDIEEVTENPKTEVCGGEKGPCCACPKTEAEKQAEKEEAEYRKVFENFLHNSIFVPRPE
Chain of Insulin-like growth factor 1 receptor (Homo sapiens) (P08069 741-1367 limits assumed): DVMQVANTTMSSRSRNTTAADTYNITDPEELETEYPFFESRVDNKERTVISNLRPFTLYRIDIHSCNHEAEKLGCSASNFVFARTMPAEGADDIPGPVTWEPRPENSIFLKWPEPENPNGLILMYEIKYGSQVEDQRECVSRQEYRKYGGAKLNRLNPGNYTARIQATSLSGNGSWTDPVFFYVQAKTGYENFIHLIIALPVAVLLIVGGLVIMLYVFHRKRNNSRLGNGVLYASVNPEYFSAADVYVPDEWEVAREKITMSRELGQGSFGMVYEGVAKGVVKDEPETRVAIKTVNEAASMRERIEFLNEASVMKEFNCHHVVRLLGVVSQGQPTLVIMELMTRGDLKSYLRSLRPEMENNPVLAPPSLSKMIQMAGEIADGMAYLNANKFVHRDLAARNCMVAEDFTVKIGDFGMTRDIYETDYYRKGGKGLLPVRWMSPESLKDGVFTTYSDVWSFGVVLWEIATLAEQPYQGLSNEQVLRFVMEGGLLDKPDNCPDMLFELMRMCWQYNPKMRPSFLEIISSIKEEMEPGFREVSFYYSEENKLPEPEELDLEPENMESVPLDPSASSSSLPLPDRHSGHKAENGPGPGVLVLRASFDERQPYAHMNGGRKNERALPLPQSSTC

[5] = target: Insulin-like growth factor 1 receptor (Homo sapiens) (UniProt P08069); details: at 10 µM
[6] = target: T3, Inhibitor of nuclear factor kappa-B kinase subunit alpha (Homo sapiens) (UniProt O15111); details: at 1 µM
T3 sequence (whole entry): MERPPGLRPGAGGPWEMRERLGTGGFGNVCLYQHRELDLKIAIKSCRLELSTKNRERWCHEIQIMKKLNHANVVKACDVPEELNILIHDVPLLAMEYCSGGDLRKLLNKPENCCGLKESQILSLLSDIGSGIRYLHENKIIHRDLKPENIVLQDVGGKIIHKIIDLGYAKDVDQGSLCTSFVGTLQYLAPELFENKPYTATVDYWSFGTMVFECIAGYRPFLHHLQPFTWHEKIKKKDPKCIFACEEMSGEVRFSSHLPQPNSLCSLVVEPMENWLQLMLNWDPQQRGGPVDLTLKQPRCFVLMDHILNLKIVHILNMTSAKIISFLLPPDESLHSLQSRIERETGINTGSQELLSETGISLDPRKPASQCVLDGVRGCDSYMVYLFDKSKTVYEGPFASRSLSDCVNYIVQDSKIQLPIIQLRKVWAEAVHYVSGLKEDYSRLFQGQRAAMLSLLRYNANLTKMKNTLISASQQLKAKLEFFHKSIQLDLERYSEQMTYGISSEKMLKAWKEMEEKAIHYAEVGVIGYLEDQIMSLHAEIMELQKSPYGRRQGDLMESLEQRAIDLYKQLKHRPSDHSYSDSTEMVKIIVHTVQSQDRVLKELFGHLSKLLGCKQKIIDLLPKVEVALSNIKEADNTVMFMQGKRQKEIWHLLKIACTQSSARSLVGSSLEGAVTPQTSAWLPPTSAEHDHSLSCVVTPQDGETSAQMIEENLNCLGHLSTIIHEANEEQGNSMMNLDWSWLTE

[7] = target: T3, Inhibitor of nuclear factor kappa-B kinase subunit alpha (Homo sapiens); details: at 10 µM
[8] = target: T4, Inhibitor of nuclear factor kappa-B kinase subunit beta (Homo sapiens) (UniProt O14920); details: at 1 µM
T4 sequence (whole entry): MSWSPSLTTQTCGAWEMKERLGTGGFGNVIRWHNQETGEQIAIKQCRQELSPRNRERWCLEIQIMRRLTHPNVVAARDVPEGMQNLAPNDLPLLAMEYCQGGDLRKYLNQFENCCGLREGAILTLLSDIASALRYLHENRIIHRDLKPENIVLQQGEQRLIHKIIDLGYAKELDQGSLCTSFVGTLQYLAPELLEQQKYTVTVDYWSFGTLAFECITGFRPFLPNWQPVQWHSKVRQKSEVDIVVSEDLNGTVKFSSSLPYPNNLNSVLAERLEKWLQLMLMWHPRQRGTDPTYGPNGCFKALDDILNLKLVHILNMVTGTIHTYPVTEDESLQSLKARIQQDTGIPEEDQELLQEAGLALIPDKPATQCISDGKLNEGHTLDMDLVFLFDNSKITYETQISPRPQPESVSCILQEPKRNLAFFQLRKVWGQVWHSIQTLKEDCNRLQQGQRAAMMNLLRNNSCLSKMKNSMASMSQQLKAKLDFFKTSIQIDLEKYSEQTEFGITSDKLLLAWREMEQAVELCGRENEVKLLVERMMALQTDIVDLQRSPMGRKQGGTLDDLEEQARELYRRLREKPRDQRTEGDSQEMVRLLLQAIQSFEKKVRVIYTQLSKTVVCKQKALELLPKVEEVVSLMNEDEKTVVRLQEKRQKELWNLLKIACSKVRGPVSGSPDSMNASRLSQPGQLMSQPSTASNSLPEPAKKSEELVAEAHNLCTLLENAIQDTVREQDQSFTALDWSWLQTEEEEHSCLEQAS

[9] = target: T4, Inhibitor of nuclear factor kappa-B kinase subunit beta (Homo sapiens); details: at 10 µM
[10] = target: Insulin receptor (Homo sapiens) (UniProt P06213); details: at 1 µM
Chain of Insulin receptor (Homo sapiens) (P06213 28-758 limits assumed): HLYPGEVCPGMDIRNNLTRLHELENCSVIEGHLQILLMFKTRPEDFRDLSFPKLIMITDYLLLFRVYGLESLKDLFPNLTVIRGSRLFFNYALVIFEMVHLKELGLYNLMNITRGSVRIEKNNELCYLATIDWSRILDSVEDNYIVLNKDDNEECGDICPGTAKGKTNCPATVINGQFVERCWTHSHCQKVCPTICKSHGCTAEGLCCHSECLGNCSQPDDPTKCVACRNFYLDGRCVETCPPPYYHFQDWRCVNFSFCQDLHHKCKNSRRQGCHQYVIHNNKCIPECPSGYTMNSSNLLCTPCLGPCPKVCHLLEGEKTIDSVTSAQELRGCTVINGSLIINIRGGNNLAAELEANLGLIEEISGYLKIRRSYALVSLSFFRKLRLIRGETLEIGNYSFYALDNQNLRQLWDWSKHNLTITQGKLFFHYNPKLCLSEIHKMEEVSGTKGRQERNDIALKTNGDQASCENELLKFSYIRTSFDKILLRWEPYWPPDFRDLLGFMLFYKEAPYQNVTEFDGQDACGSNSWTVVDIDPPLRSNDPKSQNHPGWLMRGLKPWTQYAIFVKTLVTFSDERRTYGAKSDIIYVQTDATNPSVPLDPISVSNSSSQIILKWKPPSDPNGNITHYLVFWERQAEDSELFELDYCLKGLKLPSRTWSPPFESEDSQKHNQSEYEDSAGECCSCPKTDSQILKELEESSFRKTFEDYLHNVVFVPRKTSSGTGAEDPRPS
Chain of Insulin receptor (Homo sapiens) (P06213 763-1382 limits assumed): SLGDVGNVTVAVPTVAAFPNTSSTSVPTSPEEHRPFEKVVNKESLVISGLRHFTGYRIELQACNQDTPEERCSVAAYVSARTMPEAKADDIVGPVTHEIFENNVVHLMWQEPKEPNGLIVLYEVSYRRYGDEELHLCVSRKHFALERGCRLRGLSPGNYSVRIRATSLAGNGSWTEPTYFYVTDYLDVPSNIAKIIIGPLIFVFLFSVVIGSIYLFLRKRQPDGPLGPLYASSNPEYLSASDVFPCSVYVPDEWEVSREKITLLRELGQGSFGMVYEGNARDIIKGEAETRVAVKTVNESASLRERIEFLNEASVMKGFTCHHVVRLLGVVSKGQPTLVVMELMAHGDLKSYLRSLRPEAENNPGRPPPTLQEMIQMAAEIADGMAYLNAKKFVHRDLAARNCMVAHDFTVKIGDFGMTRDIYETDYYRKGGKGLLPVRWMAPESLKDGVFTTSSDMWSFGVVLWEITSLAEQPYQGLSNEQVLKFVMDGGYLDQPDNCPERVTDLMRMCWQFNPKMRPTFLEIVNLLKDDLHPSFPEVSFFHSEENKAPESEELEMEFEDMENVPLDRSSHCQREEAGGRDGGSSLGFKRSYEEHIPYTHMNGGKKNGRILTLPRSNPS

SMILES: Nc1n[nH]c2nnc(-c3c(-c4ccccc4)nn4ccccc34)cc12
- residual activity [1]: 67%
- residual activity [2]: 88%
- residual activity [3]: 83%
- residual activity [4]: 82%
- residual activity [5]: 76%
- residual activity [6]: 115%
- residual activity [7]: 107%
- residual activity [8]: 102%
- residual activity [9]: 102%
- residual activity [10]: 70%
